In PubChem BioAssay one finds fluorescence slope, NADPH fluorescence slope and slope data, which are given here for 18 molecules.

Activity calls are given as the source filed them.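 The calls were made as follows, unless noted: active = fluorescence slope higher than the sample average by over 3 SD (cut at about -0.22 in these data, passing the limit was not always enough); inactive = the rest.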

Chain of Alpha-2C adrenergic receptor (Homo sapiens) (P18825 whole entry, looked up): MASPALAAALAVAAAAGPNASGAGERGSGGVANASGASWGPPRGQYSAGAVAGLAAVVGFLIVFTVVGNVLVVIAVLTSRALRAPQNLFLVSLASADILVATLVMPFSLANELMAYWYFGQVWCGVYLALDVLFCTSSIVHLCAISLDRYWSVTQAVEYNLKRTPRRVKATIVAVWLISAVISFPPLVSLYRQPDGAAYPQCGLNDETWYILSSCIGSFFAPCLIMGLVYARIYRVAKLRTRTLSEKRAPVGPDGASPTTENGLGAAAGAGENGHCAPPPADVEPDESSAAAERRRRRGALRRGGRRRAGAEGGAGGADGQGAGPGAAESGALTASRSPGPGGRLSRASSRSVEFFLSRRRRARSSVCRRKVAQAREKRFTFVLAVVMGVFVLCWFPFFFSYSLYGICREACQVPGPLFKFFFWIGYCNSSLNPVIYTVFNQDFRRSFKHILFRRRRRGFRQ
Chain of Voltage-gated potassium channel subunit beta-2 (Rattus norvegicus) (P62483 whole entry, looked up): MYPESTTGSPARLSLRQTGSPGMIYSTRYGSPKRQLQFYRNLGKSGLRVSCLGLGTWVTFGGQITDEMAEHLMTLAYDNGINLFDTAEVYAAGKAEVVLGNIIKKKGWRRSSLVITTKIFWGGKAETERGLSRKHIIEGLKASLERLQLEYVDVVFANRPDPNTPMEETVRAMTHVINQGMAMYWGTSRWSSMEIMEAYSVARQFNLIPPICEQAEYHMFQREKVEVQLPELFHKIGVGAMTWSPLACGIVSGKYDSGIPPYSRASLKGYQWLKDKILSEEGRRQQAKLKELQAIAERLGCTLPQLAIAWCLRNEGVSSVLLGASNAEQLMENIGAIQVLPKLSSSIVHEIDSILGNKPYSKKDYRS

The first experiment addresses Voltage-gated potassium channel subunit beta-2 (Rattus norvegicus) (UniProt P62483). Put plainly: inhibitors of rat Kvbeta2 reductase activity – biochemical, NADPH fluorescence, primary screen (AID 622).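 Also: slope of raw intensity against log time taken from 70 to 1610 s.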 To be noted: recombinant KvBeta, 4-cyanobenzaldehyde reduction, at 10 µM, active compounds read high.
Regarding `Cc1cc(=O)oc2c(CN3CCN(C)CC3)c(O)c(Cl)cc12`, the fluorescence slope is -0.0297 (active).

In the case of `C1CNCCNCCNCCN1`, the fluorescence slope was -0.481 (inactive).

Consider `CC(C(=O)O)c1ccc(-c2ccccc2)c(F)c1` (configuration not stated), for which the fluorescence slope was -0.456 (inactive).

On to `Cc1c(C)c2cc(Cl)c(O)c(CN3CCCCC3)c2oc1=O`, for which the fluorescence slope is -0.198 (inactive).

`Cc1oc2nc(SCCCC(=O)NCCCO)nc(N)c2c1C`: the fluorescence slope is -0.522 (inactive).

In the case of `CCN(CC)CCNC(=O)c1ccc(NC(C)=O)cc1`, the fluorescence slope was -0.442 (inactive).

Consider `CCCC(=O)N1c2ccccc2NC2=C(C(=O)CCC2)C1c1ccc(F)cc1` (configuration not stated), for which the fluorescence slope is -0.574 (inactive).

On to `COC(=O)CC1SC(=O)NC1=O` (configuration not stated), for which the fluorescence slope was -0.414 (inactive).

As for `Cc1cc(OCC(=O)Nc2ccc3oc(-c4ccncc4)nc3c2)ccc1Cl`, the fluorescence slope is -0.458 (inactive).

As for `CCn1cc(C(=O)O)c(=O)c2cc(F)c(N3CCNCC3)nc21`, the fluorescence slope is -0.463 (inactive).

Consider `COc1ccc(C(=O)Cn2c(N3CCCCC3)nc3c2c(=O)n(C)c(=O)n3C)cc1OC`, for which the fluorescence slope was -0.424 (inactive).

As to `C=CCn1c(=S)[nH]c2nc3c(cc2c1=O)COC(C)(C)C3`, the fluorescence slope was -0.495 (inactive).

Consider `Cc1cccc(N(CC(O)CN(C)C)S(=O)(=O)c2ccccc2)c1` (configuration not stated), for which the fluorescence slope is -0.413 (inactive).

As for `c1ccc(-c2nnc(OCCN3CCOCC3)c3ccccc23)cc1`, the fluorescence slope is -0.415 (inactive).

With `C[C@@H]1CCC[C@H](C)N1NC(=O)c1ccc(Cl)c(S(N)(=O)=O)c1`, the fluorescence slope is -0.465 (inactive).

As to `CCN(CC)CCN1C(=O)C(O)=C(C(=O)c2ccco2)C1c1ccccn1` (configuration not stated), the fluorescence slope is -0.431 (inactive).

`CCC1CCCCN1c1nc(-c2ccncc2)nc2ccccc12` (configuration not stated): the fluorescence slope was -0.391 (inactive).

For `CN1c2ccccc2-c2nc3ccccc3n2C1c1ccco1` (configuration not stated), the fluorescence slope is -0.315 (inactive).

A further experiment has the same target. Put plainly: enhancers of rat Kvbeta2 NADPH turnover – biochemical, NADPH fluorescence, primary screen (AID 623;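 active = NADPH fluorescence slope more negative than the mean of all samples by about 3 SD, 99.7% confidence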;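 also: fluorescence intensity change per second fitted from 20 to 320 s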). To be noted: Recombinant KvBeta, NADPH fluorescence decrease slope, 10 min; at 10 µM; active compounds read low.
Regarding `Cc1cc(=O)oc2c(CN3CCN(C)CC3)c(O)c(Cl)cc12`, the NADPH fluorescence slope is 2e-05 (inactive).

For `C1CNCCNCCNCCN1`, the NADPH fluorescence slope is -4.4e-05 (inactive).

Take `CC(C(=O)O)c1ccc(-c2ccccc2)c(F)c1` (configuration not stated): the NADPH fluorescence slope was -6e-05 (inactive).

For `Cc1c(C)c2cc(Cl)c(O)c(CN3CCCCC3)c2oc1=O`, the NADPH fluorescence slope was -2.2e-05 (inactive).

As to `Cc1oc2nc(SCCCC(=O)NCCCO)nc(N)c2c1C`, the NADPH fluorescence slope is -1.7e-05 (inactive).

With `CCN(CC)CCNC(=O)c1ccc(NC(C)=O)cc1`, the NADPH fluorescence slope was -5.7e-05 (inactive).

Turning to `CCCC(=O)N1c2ccccc2NC2=C(C(=O)CCC2)C1c1ccc(F)cc1` (configuration not stated), the NADPH fluorescence slope is -1.5e-05 (inactive).

On to `COC(=O)CC1SC(=O)NC1=O` (configuration not stated), for which the NADPH fluorescence slope was -0.000171 (inactive).

For the molecule `Cc1cc(OCC(=O)Nc2ccc3oc(-c4ccncc4)nc3c2)ccc1Cl`, the NADPH fluorescence slope is -1.3e-05 (inactive).

`CCn1cc(C(=O)O)c(=O)c2cc(F)c(N3CCNCC3)nc21`: the NADPH fluorescence slope is -5.7e-05 (inactive).

Consider `COc1ccc(C(=O)Cn2c(N3CCCCC3)nc3c2c(=O)n(C)c(=O)n3C)cc1OC`, for which the NADPH fluorescence slope was -9.5e-05 (inactive).

Take `C=CCn1c(=S)[nH]c2nc3c(cc2c1=O)COC(C)(C)C3`: the NADPH fluorescence slope was -0.00014 (inactive).

With `Cc1cccc(N(CC(O)CN(C)C)S(=O)(=O)c2ccccc2)c1` (configuration not stated), the NADPH fluorescence slope was -6e-05 (inactive).

For the molecule `c1ccc(-c2nnc(OCCN3CCOCC3)c3ccccc23)cc1`, the NADPH fluorescence slope is -0.000176 (inactive).

For the molecule `C[C@@H]1CCC[C@H](C)N1NC(=O)c1ccc(Cl)c(S(N)(=O)=O)c1`, the NADPH fluorescence slope is -5.1e-05 (inactive).

`CCN(CC)CCN1C(=O)C(O)=C(C(=O)c2ccco2)C1c1ccccn1` (configuration not stated): the NADPH fluorescence slope was -0.000163 (inactive).

In the case of `CCC1CCCCN1c1nc(-c2ccncc2)nc2ccccc12` (configuration not stated), the NADPH fluorescence slope was -0.000148 (inactive).

Regarding `CN1c2ccccc2-c2nc3ccccc3n2C1c1ccco1` (configuration not stated), the NADPH fluorescence slope is 1.6e-05 (inactive).

The next experiment concerns the target Alpha-2C adrenergic receptor (Homo sapiens) (UniProt P18825). Put plainly: compounds altering alpha2C-coupled GIRK flux – cell-based, HEK293 alpha2C/GIRK1/2, thallium flux, primary screen (AID 624;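 active = fluorescence slope after compound addition differing from the mean of all screened samples at 99.7% confidence, in either direction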;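 also: slope of fluorescence ratio to pre-addition baseline per second over 15 to 24 s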). The following applies: thallium flux BTC fluorescence, at 10 µM, actives lie on both sides.
Regarding `Cc1cc(=O)oc2c(CN3CCN(C)CC3)c(O)c(Cl)cc12`, the slope was 0.00763 (inactive).

For `C1CNCCNCCNCCN1`, the slope was 0.00519 (inactive).

In the case of `CC(C(=O)O)c1ccc(-c2ccccc2)c(F)c1` (configuration not stated), the slope is 0.0055 (inactive).

As for `Cc1c(C)c2cc(Cl)c(O)c(CN3CCCCC3)c2oc1=O`, the slope is 0.00419 (inactive).

For the molecule `Cc1oc2nc(SCCCC(=O)NCCCO)nc(N)c2c1C`, the slope was 0.00668 (inactive).

`CCN(CC)CCNC(=O)c1ccc(NC(C)=O)cc1`: the slope was 0.00544 (inactive).

`CCCC(=O)N1c2ccccc2NC2=C(C(=O)CCC2)C1c1ccc(F)cc1` (configuration not stated): the slope was 0.0063 (inactive).

On to `COC(=O)CC1SC(=O)NC1=O` (configuration not stated), for which the slope is 0.00686 (inactive).

As to `Cc1cc(OCC(=O)Nc2ccc3oc(-c4ccncc4)nc3c2)ccc1Cl`, the slope was 0.00694 (inactive).

Turning to `CCn1cc(C(=O)O)c(=O)c2cc(F)c(N3CCNCC3)nc21`, the slope is 0.00463 (inactive).

Take `COc1ccc(C(=O)Cn2c(N3CCCCC3)nc3c2c(=O)n(C)c(=O)n3C)cc1OC`: the slope was 0.00577 (inactive).

`C=CCn1c(=S)[nH]c2nc3c(cc2c1=O)COC(C)(C)C3`: the slope is 0.00772 (inactive).

`c1ccc(-c2nnc(OCCN3CCOCC3)c3ccccc23)cc1`: the slope is 0.00622 (inactive).

For the molecule `C[C@@H]1CCC[C@H](C)N1NC(=O)c1ccc(Cl)c(S(N)(=O)=O)c1`, the slope was 0.00499 (inactive).

On to `CCN(CC)CCN1C(=O)C(O)=C(C(=O)c2ccco2)C1c1ccccn1` (configuration not stated), for which the slope is 0.005 (inactive).

Turning to `CCC1CCCCN1c1nc(-c2ccncc2)nc2ccccc12` (configuration not stated), the slope is 0.00736 (inactive).
